A selection: hits, their analogues and other compounds. The true share with any hit is near 27%.
CYP2C9 act: increases human cytochrome P450 2C9 activity. P11712. recombinant CYP2C9, luciferin-H conversion, luminescence; hits give high values; factor 1 = untreated enzyme, 0 = blocked. activation factor at 5 µM. 1.4% of 96,000 active. AID 1024;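 active means activation factor of 2 or more for CYP2C9 at a 5 µM dose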
Cav32 inh: blocks human Cav3.2 T-type calcium channel. O95180. Cav3.2-expressing cells, Fluo-4 calcium fluorescence FDSS; hits give low values. B-score at 10 µM. 4% of 100,000 active. AID 449739;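 active means single-dose well whose peak fluorescence ratio is a statistical outlier from its plate by either plate-standardised score or position-corrected B-score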
CYP2C19 inh: human CYP2C19 inhibition; P33261; CYP2C19 Supersomes, luciferin-H EGE luminescence, 30 min; inhibition, % at 5 µM; 21% of 96,000 active;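 active means CYP2C19 inhibition above a set limit at 5 µM in the primary screen, cut at about 50% in these data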
Target sequence (P33261 whole entry, looked up): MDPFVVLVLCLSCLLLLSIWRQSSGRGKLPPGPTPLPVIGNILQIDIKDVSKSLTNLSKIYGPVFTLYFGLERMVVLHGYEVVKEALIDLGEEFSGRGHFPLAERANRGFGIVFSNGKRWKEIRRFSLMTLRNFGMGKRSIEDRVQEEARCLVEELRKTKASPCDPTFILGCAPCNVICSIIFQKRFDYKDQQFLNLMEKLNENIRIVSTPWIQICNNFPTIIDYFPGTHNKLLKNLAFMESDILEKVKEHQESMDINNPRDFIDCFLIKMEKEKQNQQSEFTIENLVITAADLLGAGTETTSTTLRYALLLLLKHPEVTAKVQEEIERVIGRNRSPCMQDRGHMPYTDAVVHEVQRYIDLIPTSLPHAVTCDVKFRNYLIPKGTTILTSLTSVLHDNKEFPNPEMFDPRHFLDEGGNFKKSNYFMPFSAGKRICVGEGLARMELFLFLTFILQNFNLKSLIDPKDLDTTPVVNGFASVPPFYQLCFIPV
CYP2C19 activ: cytochrome P450 2C19 (human) activation. 96,000 tested, under 10 active. P33261. activation factor at 5 µM. recombinant CYP2C19, luciferin-H EGE luminescence; hits give high values; 0 = fully inhibited enzyme, 1 = untreated enzyme;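 active means activation factor of at least 2 at 5 µM in the primary screen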
CYP2C9 inhib: human CYP2C9 inhibition | inhibition, % at 5 µM | P11712 | CYP2C9 Supersomes, luciferin-H conversion, luminescence | 20% of 96,000 active;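 active means blocking of liver enzyme CYP2C9 beyond about 50% at 5 µM, limit read from the data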
Large screens that a line does not name were inactive.

COc1ccc(Cl)cc1NC(=O)C1CCCN(S(=O)(=O)c2cccc3nonc23)C1 (stereo unspecified)	none (no result: CYP2C9 act, CYP2C19 inh, CYP2C19 activ, CYP2C9 inhib)
COc1cc(C(=O)NCCc2cn3ccc(C)cc3n2)cc(OC)c1OC	none
O=C(c1ccco1)N1CCN(C(=O)c2nn3cccnc3c2Cl)CC1	none
CCc1ccc2[nH]c(=O)c(CN(CCCN3CCOCC3)C(=O)Nc3ccc(Cl)cc3)cc2c1	none
COc1cc(CCc2ccc3c(c2)OCO3)oc(=O)c1	none (no result: CYP2C9 act, CYP2C19 inh, CYP2C19 activ, CYP2C9 inhib)
CC(C)NC(=O)C(=O)NCCc1ccc(Cl)cc1	CYP2C19 inh 92
O=C1CSC(c2ccc(F)cc2)N1c1nnc(C23CC4CC(CC(C4)C2)C3)s1 (stereo unspecified)	none
Nc1ccc2nc(CN3CCOCC3)[nH]c2c1	none (no result: Cav32 inh)
COc1ccc(C(C)=O)cc1COC(=O)c1cnc(C)cn1	none
CCOc1cc(S(=O)(=O)N2CCC(c3nc4ccccc4s3)CC2)c(OCC)cc1S(=O)(=O)N1CCCCC1	none
COCCCNC(=O)c1ccc(Cn2c(=O)c3ccccc3n(Cc3ccccc3C#N)c2=O)cc1	CYP2C19 inh 52, CYP2C9 inhib 59
O=C(OCCN(CCOC(=O)c1ccncc1)S(=O)(=O)c1cccs1)c1ccncc1	CYP2C19 inh 99, CYP2C9 inhib 100
CCOC(=O)C1CN(S(=O)(=O)c2ccc(OC)cc2)c2cc(S(=O)(=O)CC)ccc2O1 (stereo unspecified)	CYP2C19 inh 50, CYP2C9 inhib 58
CC(=O)NC12CC3CC(C1)CC(C(=O)Nc1nccs1)(C3)C2	CYP2C19 inh 84.7, CYP2C9 inhib 55.7 (no result: Cav32 inh)
O=C(C1CCCN(Cc2cccs2)C1)N1CCCCCC1 (stereo unspecified)	none
Cc1ccc(NCCC(=O)c2ccc(Br)cc2)cc1	CYP2C19 inh 79
Cc1ccc(C)c(S(=O)(=O)N/N=C2/CCCc3ccccc32)c1	none
COc1ccc(O)c(-c2cn[nH]c2-c2cccs2)c1	CYP2C19 inh 99.2, CYP2C9 inhib 88.3
Cc1noc(C(=O)N2CC3(C)CC2CC(C)(C)C3)c1Cl (stereo unspecified)	CYP2C19 inh 82
CCC(C)(C(=O)NC1CCCC1)N(Cc1ccco1)C(=O)c1ccc2c(c1)OCO2 (stereo unspecified)	Cav32 inh -3.6
O=C(CN1CCOCC1)NC1CC2CCC1C2 (stereo unspecified)	none
COC(=O)Cc1n[nH]c(=O)c2ccccc12	none
CN(C)C(=O)N1CCC(C(=O)NCc2ccccc2)CC1	none
COC(=O)Nc1sc2c(c1C(=O)NC1CC1)CCCCCC2	none
COc1ccccc1OCCC(=O)OCC(=O)Nc1ncc(Cl)cc1Cl	CYP2C19 inh 87
COc1ccc(C2c3c(ncn(CCN4CCOCC4)c3=N)Oc3ccc4ccccc4c32)cc1 (stereo unspecified)	CYP2C19 inh 50, CYP2C9 inhib 56
Cc1noc(C)c1CS(=O)(=O)c1ccc(Br)cc1	CYP2C19 inh 98 (no result: Cav32 inh)
COc1ccc(C2CCCN2C(=O)Nc2ccc(Cl)cc2)cc1OC (stereo unspecified)	CYP2C19 inh 73
Cc1nn(C)c(C)c1NS(=O)(=O)c1ccccc1	none
Cc1ccc2ncccc2c1NS(=O)(=O)c1ccccc1	CYP2C19 inh 57
Cc1nn2c(-c3ccc(Cl)cc3Cl)nnc2s1	CYP2C19 inh 51.7
CCOc1ccc(N(CC(=O)Nc2ccccc2C(=O)NCc2ccco2)S(C)(=O)=O)cc1	CYP2C9 inhib 70
CCCC1CCc2c(c3ccccc3[nH]c2=O)O1 (stereo unspecified)	none
CCOC(=O)C1=C(CSc2nc3c(cc2C#N)CN(C)CC3)OC(N)=C(C#N)C1c1ccc(Cl)cc1 (stereo unspecified)	none
Cc1cc(O)ccc1Nc1nc2ccccc2nc1Nc1ccc(O)cc1C	CYP2C19 inh 87, CYP2C9 inhib 96
COc1cc(C2C(C#N)=C(N)Oc3cc(N)ccc32)cc(OC)c1OC (stereo unspecified)	none (no result: CYP2C9 act, CYP2C19 inh, CYP2C19 activ, CYP2C9 inhib)
CSCC[C@H](NC(=O)OC(C)(C)C)c1nnc(SCc2cccc(F)c2)o1	CYP2C19 inh 80.0, CYP2C9 inhib 69.0
Oc1ccccc1Nc1ncnc2c1oc1ccccc12	none
O=C(NC1CCCCC1)N1CCCC1	none (no result: CYP2C9 act, CYP2C19 inh, CYP2C19 activ, CYP2C9 inhib)
COc1ccccc1-n1c(C)cc(C=O)c1C	CYP2C9 inhib 54.4

Assay outcomes as filed in PubChem.
